Bioassay records deposited in PubChem BioAssay by National Center for Advancing Translational Sciences (NCATS).
HCMV inh = inhibitors of human cytomegalovirus; HFF cells, HCMV-luciferase reporter, 72 h; active compounds read low; activity change, negative = inhibition, % at 57.5 µM; actives 4.5% (n = 410,000); AID 1259415; in the data active means activity change below about -60%; inconclusive means no clear call, values can overlap the other calls; inactive means above about -39%
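Compounds were evaluated in HFFs infected with an HCMV luciferase reporter virus (MOI 1 PFU/cell). Luciferase in lysates collected 72 h post infection served as the replication measure.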
Sm TGR block = blocks Schistosoma mansoni thioredoxin glutathione reductase. Q962Y6. purified TGR, DTNB reduction, TNB absorbance 405 nm. Potency, µM (doses to about 114 µM), without a hit: top-dose activity change, negative = inhibition, hits mostly inhibitors. actives 3% (n = 360,000). AID 485364; further: potency means the concentration at half of the fitted maximal effect; nearly all actives have a fitted effect of over 60% in size
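TGR 20 nM + NADPH 100 uM (dispensed conc.), cpd preinc 15 min RT; start with NADPH (500 uM addition) then DTNB (15 mM addition). Kinetic TNB absorbance, 405 nm filter. Four-parameter Hill fit across titration.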
Giardia FBPA inh = blocks Giardia fructose-bisphosphate aldolase activity; purified Giardia FBPA; Potency, µM (highest dose often 59.6 µM), for inactives: at the top dose activity, negative = inhibition, usual class: inhibitors; actives 0.71% (n = 290,000); A8B2U2; further: potency means the concentration at half of the fitted maximal effect; nearly all actives have a fitted effect of over 55% in size
Target sequence (A8B2U2 whole entry, looked up): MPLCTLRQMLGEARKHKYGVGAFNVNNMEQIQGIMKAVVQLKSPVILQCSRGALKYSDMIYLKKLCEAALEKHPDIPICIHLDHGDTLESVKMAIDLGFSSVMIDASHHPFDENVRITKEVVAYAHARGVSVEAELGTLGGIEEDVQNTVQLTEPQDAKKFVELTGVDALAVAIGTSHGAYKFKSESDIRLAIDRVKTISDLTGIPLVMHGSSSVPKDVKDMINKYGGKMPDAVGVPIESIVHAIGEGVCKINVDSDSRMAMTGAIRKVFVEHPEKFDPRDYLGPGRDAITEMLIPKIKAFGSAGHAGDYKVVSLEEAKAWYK
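Giardia FBPA (40 nM reagent) was preincubated 10 min at RT with compound (up to 57.5 uM final), then substrate plus GAPDH/TPI/NAD/arsenate coupling system with diaphorase/resazurin was added; resorufin fluorescence (525/598 nm) was read after 20 min.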
Pf growth 96h = P. falciparum growth inhibition at 96 hours | P. falciparum luciferase reporter growth, 96 h | Potency, µM (doses to about 28.7 µM), for the others: top-dose activity change, negative = inhibition, hits mostly inhibitors | actives 6.9% (n = 320,000) | AID 504834; further: potency means the concentration at half of the fitted maximal effect
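Two-generation exposure (96 h) targets delayed-death phenotype. Reporter parasites carrying integrated firefly luciferase, in red cells at 2% hematocrit and 0.05% parasitemia final, kept at 37 C, 5% CO2; luminescence loss indicates inhibition.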
Pf growth 48h = inhibits P. falciparum growth in the first generation, 48 h | P. falciparum luciferase growth in erythrocytes, 48 h | Potency, µM (series often up to 28.7 µM), without a hit: at the top dose activity change, negative = inhibition, hits mostly inhibitors | actives 5.9% (n = 310,000) | AID 504832; further: potency means the concentration at half of the fitted maximal effect
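Read-out is firefly luciferase luminescence from an integrated reporter in P. falciparum, so falling signal marks reduced parasite growth. Infected erythrocytes were at 2% hematocrit and 0.1% parasitemia (final) in Albumax-supplemented RPMI 1640.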
* hit, by the source's call; ? = inconclusive; . = no result shown; + = active, no number; ! = repeats disagree; [ ] = dose if it differs, or a comment. An excerpt weighted towards active compounds, which were near 14% of everything screened. Unless noted, the call rests on the fitted dose curve; in most records, active means well fitted curve in the direction sought with a large enough effect; inconclusive means small, poorly fitted or top-dose-only effect, or another doubt; inactive means no such curve, though single readings can be large; an effect the other way counts as inactive or inconclusive. On the % scale 0 is the no-effect control and ±100 the full control effect.

SMILES	HCMV inh	Sm TGR block	Giardia FBPA inh	Pf growth 96h	Pf growth 48h
CCOc1ccc(CCNC(=O)C2CCN(S(=O)(=O)c3ccc(C)cc3)CC2)cc1OCC	-18	3%	.	?	-5%
Cc1ccc2oc(-c3cccc(NC(=O)Cn4cnc5c(=O)n(C)c(=O)n(C)c54)c3)nc2c1	.	-16%	1%	436%	172%
Cc1cc(OC(C)C(=O)NCc2ccncc2)c2c3c(c(=O)oc2c1)CCC3 (centres undefined)	50	-14%	.	?	-7%
O=C(Cc1ccccc1F)Nc1cccc(S(=O)(=O)N2CCOCC2)c1	10	.	.	.	.
COC(=O)C1C=C2c3cccc4[nH]cc(c34)CC2N(C)C1 (centres undefined)	.	10µM*	?	?	?
CC1=C(C(=O)N(C(C)C)C(C)C)CC(CC(=O)NCCN2CCOCC2)C(=O)N1CCCN1CCCC1=O (centres undefined)	7	.	.	.	.
CCN(CC)CCOC(=O)c1ccc(N/C=C(/C#N)c2nc(-c3cc4ccccc4oc3=O)cs2)cc1	-2	?	5%	0.15µM*	0.083µM*
Nc1cc(=O)nc(SCC(=O)Nc2ccccc2)n1-c1ccccc1	52	1%	10%	1.9µM*	1%
Cc1ccc(Nc2nc(N)nc(CN3CCN(c4ccccc4)CC3)n2)cc1Cl	2	-2%	4%	?	?
CC(C(=O)c1c[nH]c2ccccc12)N1CCN(C(=O)c2ccco2)CC1 (centres undefined)	49	16%	-1%	2.1µM*	1.9µM*
COCCNC(=O)c1ccc2c(c1)NC(=O)C(CS(=O)(=O)Cc1ccc(F)cc1Cl)N2 (centres undefined)	33	-9%	.	.	.
CCn1c2c(c3cc(Br)ccc31)CCC/C2=N\O	-107*	9%	-7%	.	?
COc1ccc(-c2nn(-c3ccccc3)cc2/C=N/NC(=O)c2cccc(S(=O)(=O)Nc3ccccc3Cl)c2)cc1	-101*	1%	3%	2.9µM*	9.3µM*
O=C(Nc1nccs1)C1CC(=O)N(c2ccc(F)cc2)C1 (centres undefined)	17	6%	4%	29%	9%
O=C1CCC(C(=O)OCC(=O)c2ccccc2)N1 (centres undefined)	34	1%	-1%	-6%	15%
CC(C)CC(NC(=O)c1ccc(Cl)cc1)C(=O)OCC(=O)c1ccc2c(c1)NC(=O)CO2 (centres undefined)	-103*	-24%	-3%	.	-2%
COc1ccc(C2=CSC3=C(C(=O)c4cccc(S(=O)(=O)N(C)C)c4)CCN23)cc1	20	1µM*	1%	8.3µM*	.
COc1ccccc1CNC(=O)COC(=O)Cn1cnc2c1c(=O)n(C)c(=O)n2C	1	.	.	.	.
O=C(Nc1ccccc1Cl)c1sccc1-c1ccccc1	-2	8%	19%	?	?
CCCCNC(=O)C1(C)CCN1C(=O)c1cc(C)n(C(C)(C)C)n1 (centres undefined)	-20	.	.	.	.
CCOC(=O)c1c(-c2ccccc2)csc1NC(=O)CCN1C(=O)c2ccccc2C1=O	23	-1%	-1%	2.6µM*	12%
CCOc1ccc(-n2c(SCC(N)=O)nc3sc4c(c3c2=O)CCN(C)C4)cc1	-18	-2%	-14%	0.66µM*	1.5µM*
CCOc1ccccc1CN(CCc1ccc2c(c1)OCO2)Cc1ccc(CC)cc1	?	7%	.	.	.
CN(CC(=O)Nc1ccccc1Cl)C1CCS(=O)(=O)C1 (centres undefined)	11	4%	.	4%	2%
COc1ccc2ccccc2c1C1CC(=O)N2CN(Cc3ccco3)CSC2=C1C#N (centres undefined)	6	5.6µM*	?	-14%	.
SMILES	HCMV inh	Sm TGR block	Giardia FBPA inh	Pf growth 96h	Pf growth 48h
Cc1ccc2c(c1)[C@@H]1[C@H](CO2)[C@H](c2ccccc2)[C@]2(C)C(=O)N[C@H](C)C(=O)N12	2	.	.	.	.
Cc1cccc(NC(=O)/C(C#N)=C\c2cc(C)n(-c3ccc(C(=O)O)cc3)c2C)c1	-61*	.	-1%	?	-26%
CCn1c(=N)c(C(=O)NC2CCCC2)cc2c(=O)n3cc(C)ccc3nc21	-23	-4%	.	.	.
NC(=O)[C@@H]1CCCN1Cc1nc(Cc2ccccc2Cl)no1	41	16%	4%	3.7µM*	2%
CC(C)CC(c1nnnn1C1CCCC1)N1CCN(C(=O)c2ccco2)CC1 (centres undefined)	-11	-6%	-7%	9.3µM*	-25%
COc1ccc(-n2c(SCC(N)=O)nnc2-c2ccc(NS(=O)(=O)c3ccc(C)cc3)cc2)cc1	-25	-3%	0%	10µM*	.
CCOC(=O)c1c(-c2ccc(-c3ccccc3)cc2)csc1NC(=O)CNCCN(C)C	-100*	-28%	?	?	.
Cc1ccc(C(=O)O/N=C(\N)Cc2cccs2)cc1[N+](=O)[O-]	49	0%	.	10µM*	69%
CC1(C)Cc2[nH]c(=S)c(C#N)cc2CO1	21	32µM*	-26%	44%	-2%
CC1CCC2[C@@H](C)C(=O)OC3O[C@]4(C)CCC1C32OO4 (some centres undefined)	16	.	.	.	.
COc1ccc(CNC(=O)C2(C)Cc3c(-c4cccc(C(N)=O)c4)ccnc3O2)cc1OC (centres undefined)	67	.	.	.	.
CCc1ccc(-c2cc(C)no2)cc1S(=O)(=O)N1CCN(c2cccc(C)c2C)CC1	-8	7%	.	12µM*	5.2µM*
CCN(CC)c1ccc(S(=O)(=O)N2CCOCC2)cc1NC(=O)COC(=O)C1=COCCO1	-27	.	.	.	.
Nc1n[nH]c2cc(=O)n(-c3cccc(C(F)(F)F)c3)nc12	?	22µM*	4%	-19%	?
COc1ccccc1C=NNc1ccc([N+](=O)[O-])cn1	20	.	.	.	.
O=S(=O)(c1ccc2ccccc2c1)N(CC(O)COCc1ccco1)c1ccccc1 (centres undefined)	-18	0%	10%	-17%	-19%
O=C(Oc1cc2oc(=O)c3c(c2cc1Cl)CCCC3)c1cccs1	17	1%	1%	?	20%
CC(C)(C)C(=O)Nc1ccc(C(=O)NNC(=O)Cc2ccccc2)cc1	44	1%	-13%	2.9µM*	21%
CC(=O)N(C)C[C@@H]1Oc2ncc(Br)cc2C(=O)N([C@H](C)CO)C[C@@H]1C	-7	.	.	.	.
CC(=O)c1c(C)[nH]c(C(=O)Nc2nc(-c3ccc(Cl)cc3)cs2)c1C	?	-11%	-8%	?	?
CCOc1ccc(-n2c(CC)nc3ccccc3c2=O)cc1	-87*	-4%	0%	-3%	3%
Cc1nc(C)c(C(=O)NCc2ccc(Cl)cc2)o1	-38	0%	3%	16%	12%
CCOC(=O)C1=C(C)NC(=O)CC1c1cc(OC)c(OC)cc1Br (centres undefined)	0	-7%	2%	?	0.47µM*
CCN1C(=O)[C@H]2[C@@H](c3ccc(-c4ccccc4)cc3)N3CCC[C@@]3(C(=O)OC)[C@H]2C1=O	25	-27%	.	13µM*	4.7µM*
O[C@@H]1CCN2Cc3ccccc3N=C12	.	.	-19%	.	.
O=C(CCN1CCc2ccccc2C(c2ccccc2)C1)c1ccc2c(c1)OCCO2 (centres undefined)	27	0.56µM*	-15%	-9%	.
